We go through 75 compounds from the antibiotic and cytotoxicity screens of Wong et al. (2023).

The structures appear in SMILES notation. About 3,300 (8.5%) of roughly 39,000 compounds were called active. The sample holds actives, similar compounds and a random draw of the others, so the mix is not that of the screen.

For the assay, the system named is HepG2. Briefly: cytotoxicity call (relative viability < 0.9). The conditions noted are these: 10 µM.
Take `C[C@@H]1CN([C@@H](C)CO)C(=O)c2cc(NS(=O)(=O)c3ccccc3)ccc2O[C@H]1CN(C)Cc1ccc(Oc2ccccc2)cc1`: the cytotoxicity call is “inactive”. Next, `COCC(=O)N(C)C[C@H]1Oc2cc(-c3ccc(C#N)cc3)ccc2S(=O)(=O)N([C@H](C)CO)C[C@H]1C`: “inactive”; `CC(=O)c1ccc(S(=O)(=O)N2[C@@H]3CC[C@@H](C3)[C@H]2c2nc3cccc(OCc4ccc(F)cc4)c3[nH]2)cc1`: “inactive”. Under `O=c1[nH]c(=S)[nH]nc1O` stands “inactive”; under `C[C@@H]1CN([C@H](C)CO)C(=O)c2cc(NC(=O)Nc3cccc4ccccc34)ccc2O[C@@H]1CN(C)Cc1ccc(Oc2ccccc2)cc1`, “active”; under `C=C(NC(=O)C(=C)NC(=O)c1csc(C2=NC3c4csc(n4)C4NC(=O)c5csc(n5)C(C(C)(O)C(C)O)NC(=O)C5CSC(=N5)C(=CC)NC(=O)C(C(C)O)NC(=O)c5csc(n5)C3(CC2)NC(=O)C(C)NC(=O)C(=C)NC(=O)C(C)NC(=O)C(C(C)CC)NC2C=Cc3c(C(C)O)cc(nc3C2O)C(=O)OC4C)n1)C(N)=O` (configuration not stated), “active”. Under `NC(=O)OCC(COC(N)=O)c1ccccc1` stands “inactive”; under `C[C@@H]1CN([C@H](C)CO)C(=O)c2cc(NC(=O)Nc3ccc(F)cc3)ccc2O[C@@H]1CN(C)Cc1ccc(Oc2ccccc2)cc1`, “active”. In the case of `C[C@@H]1CN([C@@H](C)CO)C(=O)c2cccc(NS(=O)(=O)c3ccccc3)c2O[C@H]1CN(C)Cc1ccncc1`, the cytotoxicity call was “inactive”. Next, `O=C(O)CCc1nc2ccccc2[nH]1`: “inactive”; `C[C@@H]1CN([C@H](C)CO)C(=O)c2cccc(NS(=O)(=O)c3ccc(Cl)cc3)c2O[C@H]1CN(C)Cc1ccc(C(=O)Nc2ccccc2N)cc1`: “inactive”; `CCOC(=O)OC[C@@H]1[C@@H]2NC(=O)N(C)[C@@]1(COC(=O)NCCCCCC(=O)NO)Oc1ccccc12`: “inactive”. Under `C[C@H]1CCCCO[C@H](CN(C)C(=O)CCC(F)(F)F)[C@@H](C)CN([C@@H](C)CO)C(=O)c2cc(NC(=O)Cc3ccccc3)ccc2O1` stands “active”; under `COc1ccc(NC(=O)N(C)C[C@H]2OCCCC[C@H](C)Oc3ccc(NC(=O)Cc4ccccc4)cc3C(=O)N([C@H](C)CO)C[C@H]2C)cc1`, “inactive”. On to `C[C@H]1CN([C@@H](C)CO)C(=O)c2c(c3ccccc3n2C)-c2ccccc2CO[C@H]1CN(C)S(=O)(=O)c1ccc(C(F)(F)F)cc1`, for which the cytotoxicity call is “inactive”.

Take `C[C@H]1CCCCO[C@H](CN(C)Cc2ccc(C(F)(F)F)cc2)[C@@H](C)CN([C@@H](C)CO)C(=O)c2cc(NC(=O)C3CCCCC3)ccc2O1`: the cytotoxicity call was “active”. Next, `C[C@@H]1CN([C@H](C)CO)S(=O)(=O)c2ccc(C#CCN(C)C)cc2O[C@H]1CN(C)S(C)(=O)=O`: “inactive”. Next, `COC(=O)[C@H]1CCCNC1=O`: “inactive”. Next, `COC(=O)[C@@H]1[C@@H](c2ccc(OC)cc2)[C@H](C(=O)OC)S(=O)(=O)CS1(=O)=O`: “active”; `C[C@@H]1CN([C@@H](C)CO)C(=O)c2cc(NC(=O)Nc3ccc(C(F)(F)F)cc3)ccc2O[C@@H]1CN(C)Cc1ccccc1`: “active”.

`C[C@@H]1CCCCO[C@H](CN(C)Cc2ccc(Cl)c(Cl)c2)[C@@H](C)CN([C@@H](C)CO)C(=O)c2cc(NC(=O)Nc3ccc4c(c3)OCO4)ccc2O1`: the cytotoxicity call was “inactive”. Regarding `CC(C)(C)NCC(O)c1cc(O)cc(O)c1.O=S(=O)(O)O` (configuration not stated), the cytotoxicity call was “inactive”. Under `C[C@@H]1CCCCO[C@@H](CN(C)C(=O)NC2CCCCC2)[C@H](C)CN([C@H](C)CO)C(=O)c2cc(NS(=O)(=O)c3ccccc3)ccc2O1` stands “inactive”; under `O=C(CCCCCC(=O)N/N=C/[C@H](O)[C@@H](O)[C@@H](O)[C@H](O)CO)NO`, “inactive”. Under `Cl.Cl.NCCNCCNCCN` stands “inactive”; under `C[C@@H]1CCCCO[C@H](CN(C)C(=O)Nc2ccc3c(c2)OCO3)[C@H](C)CN([C@H](C)CO)C(=O)c2cc(NC(=O)NC3CCCCC3)ccc2O1`, “active”; under `C[C@@H]1O[C@@H](O[C@@H]2CC[C@@]3(C)[C@@H](CC[C@]4(C)[C@@H]3CC=C3[C@@H]5CC(C)(C)CC[C@]5(C(=O)O[C@@H]5O[C@H](CO[C@@H]6O[C@H](CO)[C@@H](O)[C@H](O)[C@H]6O)[C@@H](O)[C@H](O)[C@H]5O)CC[C@]34C)[C@]2(C)CO)[C@H](O)[C@H](O[C@@H]2OC[C@@H](O)[C@H](O)[C@H]2O)[C@H]1O`, “inactive”.

For the compound `CSCC[C@H](NC(=O)[C@@H](N)Cc1c[nH]c2ccccc12)C(=O)N[C@@H](CC(=O)O)C(=O)N[C@@H](Cc1ccccc1)C(N)=O`, the cytotoxicity call was “inactive”. Next, `C[C@@H]1CCCCO[C@@H](CN(C)Cc2ccc3c(c2)OCO3)[C@@H](C)CN([C@H](C)CO)C(=O)c2cc(NC(=O)Nc3ccc(F)cc3)ccc2O1`: “inactive”; `Cc1ccc(S(=O)(=O)Nc2ccc3c(c2)C(=O)N([C@@H](C)CO)C[C@@H](C)[C@@H](CN(C)CC2CC2)O3)cc1`: “inactive”.

Regarding `COc1ccc(NC(=O)N(C)C[C@H]2OCc3cnnn3CCCC(=O)N([C@H](C)CO)C[C@H]2C)c(OC)c1`, the cytotoxicity call was “inactive”. Under `Cc1noc(C)c1NC(=O)N(C)C[C@H]1Oc2ccc(NC(=O)NC(C)C)cc2C(=O)N([C@H](C)CO)C[C@H]1C` stands “inactive”. Next, `C[C@H](CO)N1C[C@H](C)[C@@H](CN(C)S(=O)(=O)c2cn(C)cn2)Oc2ncc(/C=C/c3ccccc3)cc2C1=O`: “inactive”; `C[C@H]1CN([C@@H](C)CO)C(=O)c2cc(NC(=O)Cn3cnnn3)ccc2O[C@H]1CN(C)CC1CCCCC1`: “inactive”. Next, `Cc1ccc(S(=O)(=O)N2C[C@H](O)COC[C@@H]3O[C@H](CC(=O)N[C@@H]4CCN(Cc5ccccc5)C4)CC[C@H]32)cc1`: “inactive”; `COc1cccc(C#Cc2cnc3c(c2)C(=O)N([C@@H](C)CO)C[C@@H](C)[C@H](CN(C)C(=O)C2CCC2)O3)c1`: “inactive”; `C[C@@H]1CN([C@H](C)CO)C(=O)c2cc(NS(=O)(=O)c3cn(C)cn3)ccc2O[C@@H]1CN(C)S(=O)(=O)c1cccs1`: “inactive”. As to `C[C@@H]1CN([C@H](C)CO)C(=O)Cc2cc(NS(=O)(=O)c3ccc(F)cc3)ccc2O[C@H]1CN(C)Cc1ccc(-c2ccccc2)cc1`, the cytotoxicity call was “active”.

In the case of `C[C@@H]1CN([C@@H](C)CO)C(=O)c2cc(NS(=O)(=O)c3cccs3)ccc2O[C@@H](C)CCCCO[C@@H]1CN(C)S(=O)(=O)c1cn(C)cn1`, the cytotoxicity call was “inactive”. As for `C[C@H](CO)N1C[C@H](C)[C@@H](CN(C)C(=O)NC2CCCCC2)OCCCC[C@H](C)Oc2ccc(NC(=O)NC3CCCCC3)cc2C1=O`, the cytotoxicity call is “inactive”. Next, `C[C@H]1CCCCO[C@H](CN(C)C(=O)Cc2ccccc2)[C@@H](C)CN([C@@H](C)CO)C(=O)c2cc(NC(=O)C3CCCCC3)ccc2O1`: “inactive”; `C[C@H]1[C@@H](O)[C@@H](C)\C=C/C=C\C=C/C=C\C=C/C=C\C=C/[C@@H](O[C@H]2O[C@H](C)[C@@H](O)[C@H](N)[C@@H]2O)C[C@H]2O[C@](O)(C[C@@H](O)C[C@@H](O)[C@@H](O)CC[C@@H](O)C[C@@H](O)CC(=O)O[C@H]1C)C[C@@H](O)[C@@H]2C(=O)O`: “inactive”; `CO[C@@H]1CN(C)C(=O)c2cc(NC(C)=O)ccc2OC[C@@H](C)N(S(=O)(=O)c2cn(C)cn2)C[C@H]1C`: “inactive”. Next, `N#CC1(N[C@@H](Cc2ccccc2)c2ccccc2)CCCCCC1`: “inactive”. Under `CC(C)(C)NC(=O)N1CCC(CN)CC1` stands “inactive”; under `C=CCOC(=O)[C@H]1[C@@H]2C(=O)O[C@@H](c3ccccc3)[C@@H](c3ccccc3)N2[C@@H](c2ccc(OCCOC(=O)[C@H]3C[C@H]4C(=O)N5CCC[C@H]5C(=O)N4[C@H]3c3ccc(O)cc3)cc2)[C@]12C(=O)Nc1ccc(I)cc12`, “inactive”; under `Cc1ccc(S(=O)(=O)N(C)C[C@@H]2Oc3ccc(N(C)C)cc3CC(=O)N([C@H](C)CO)C[C@H]2C)cc1`, “inactive”.

In the case of `CNC[C@H]1OCCCC[C@@H](C)Oc2ccc(NC(=O)Nc3cccc4ccccc34)cc2C(=O)N([C@H](C)CO)C[C@H]1C`, the cytotoxicity call was “inactive”. On to `CN(C)CCOc1ccc(CN)cc1`, for which the cytotoxicity call was “inactive”. Next, `COc1ccc2c3c(n(c2c1)C)[C@H](CO)N(Cc1ccccc1)C[C@]13CCN(CC1)C(=O)Nc1cccc(c1)F`: “inactive”. Under `C[C@@H]1CN([C@@H](C)CO)C(=O)c2cc(NS(=O)(=O)c3ccc(Cl)cc3)ccc2O[C@@H](C)CCCCO[C@@H]1CN(C)S(=O)(=O)c1cccs1` stands “inactive”. Next, `C[C@@H]1CCCCO[C@@H](CN(C)S(=O)(=O)c2cn(C)cn2)[C@@H](C)CN([C@H](C)CO)C(=O)c2cc(NS(C)(=O)=O)ccc2O1`: “inactive”; `COc1cccc(-c2ccc3c(c2)O[C@H](CN(C)Cc2cncnc2)[C@@H](C)CN([C@@H](C)CO)S3(=O)=O)c1`: “inactive”; `CC(C)NC(=O)Nc1ccc2c(c1)C(=O)N([C@H](C)CO)C[C@@H](C)[C@H](CN(C)C(=O)Nc1cccc3ccccc13)OCCCC[C@H](C)O2`: “inactive”.

As for `C[C@H]1CN([C@@H](C)CO)C(=O)c2cccc(NS(=O)(=O)c3ccc(F)cc3)c2O[C@H]1CN(C)Cc1ccc(-c2ccccc2)cc1`, the cytotoxicity call is “inactive”. Next, `Cc1ccc(S(=O)(=O)Nc2ccc3c(c2)C(=O)N([C@H](C)CO)C[C@@H](C)[C@H](CN(C)C(=O)NC(C)C)O3)cc1`: “inactive”; `C[C@@H]1CN([C@H](C)CO)C(=O)c2cc(NC(=O)Nc3ccc4c(c3)OCO4)ccc2O[C@@H]1CN(C)S(C)(=O)=O`: “inactive”. Under `CCn1nnc2c(SCC(N)=O)ncnc21` stands “inactive”. Next, `CC(C)/C=C1\CC/C(=C\c2ccc(C(F)(F)F)cc2)C1=O`: “active”; `CC(C)CC#Cc1ccc2c(c1)O[C@@H](CN(C)C(=O)C1CCOCC1)[C@@H](C)CN([C@H](C)CO)S2(=O)=O`: “inactive”. On to `CCc1nc2ccccc2c(N)c1C`, for which the cytotoxicity call was “inactive”. Under `C[C@@H]1CCCCO[C@@H](CN(C)CC2CCCCC2)[C@H](C)CN([C@H](C)CO)C(=O)c2cc(NC(=O)Nc3ccc(F)cc3)ccc2O1` stands “active”; under `C[C@@H]1CCCCO[C@H](CN(C)Cc2ccc3c(c2)OCO3)[C@H](C)CN([C@H](C)CO)C(=O)c2cc(NC(=O)Nc3ccc4c(c3)OCO4)ccc2O1`, “active”. Take `C[C@@H]1CN([C@@H](C)CO)C(=O)Cc2cc(NS(C)(=O)=O)ccc2O[C@H]1CN(C)S(=O)(=O)c1ccccc1`: the cytotoxicity call is “inactive”. Under `C[C@@H]1CCCCO[C@H](CN(C)Cc2ccccc2)[C@@H](C)CN([C@@H](C)CO)C(=O)c2cc(NC(=O)c3ccncc3)ccc2O1` stands “inactive”. For the compound `COc1ccc(NC(=O)Nc2ccc3c(c2)CC(=O)N([C@H](C)CO)C[C@H](C)[C@@H](CN(C)Cc2ccc(Cl)c(Cl)c2)O3)cc1`, the cytotoxicity call was “inactive”. Take `C[C@@H]1CN([C@@H](C)CO)C(=O)c2cc(NC(=O)c3ccccc3)ccc2O[C@@H](C)CCCCO[C@H]1CN(C)CC1CCCCC1`: the cytotoxicity call is “active”.

Take `C[C@@H]1CN([C@@H](C)CO)C(=O)Cc2cc(NC(=O)Nc3cccc4ccccc34)ccc2O[C@H]1CN(C)C(=O)NC1CCCCC1`: the cytotoxicity call is “inactive”. Under `Clc1ccc(/C=C/C2=Nc3cccc4cccc(c34)N2)cc1` stands “inactive”; under `Cc1ccc(S(=O)(=O)Nc2ccc3c(c2)CC(=O)N([C@@H](C)CO)C[C@@H](C)[C@@H](CN(C)Cc2ccc(Oc4ccccc4)cc2)O3)cc1`, “inactive”. On to `CCCCCCCCCCCCCCCCCCCC(=O)N[C@H]1CC[C@@]2(C)[C@@H](C1)C[C@@H](O)[C@@H]1[C@@H]2C[C@H](O)[C@]2(C)[C@@H]([C@H](C)CCC(=O)O)CC[C@@H]12`, for which the cytotoxicity call was “inactive”. Next, `Cc1ccc(S(=O)(=O)Nc2ccc3c(c2)C(=O)N([C@@H](C)CO)C[C@@H](C)[C@H](CN(C)C(=O)Nc2ccc(F)cc2)OCCCC[C@@H](C)O3)cc1`: “inactive”. With `C[C@@H]1CN([C@H](C)CO)C(=O)Cc2cc(NC(=O)CCCCCC(=O)Nc3ccccc3N)ccc2O[C@@H]1CN(C)Cc1ccc(C(F)(F)F)cc1`, the cytotoxicity call was “active”. Under `C[C@H]1CN([C@@H](C)CO)C(=O)Cc2cc(NC(=O)Nc3cccc4ccccc34)ccc2O[C@H]1CN(C)C(=O)Nc1ccc(F)cc1` stands “inactive”; under `C[C@@H]1CN([C@H](C)CO)S(=O)(=O)c2ccc(-c3cncnc3)cc2O[C@@H]1CN(C)C(=O)CN(C)C`, “inactive”.
